Data taken from PubChem BioAssay.
Measured potencies and affinities stand elsewhere. Active and inactive are the calls of the source. The limit is not given here; nearly all actives have IC50 up to about 0.91 µM.

molecular target: Calcium-dependent protein kinase 4 (Plasmodium falciparum (isolate 3D7)) (UniProt Q8IBS5); assay: PfCDPK4 kinase inhibitors, biochemical, TCAMS library (AID 1159588); details: recombinant PfCDPK4, Kinase-Glo ATP depletion luminescence
Sequence (Q8IBS5 whole entry, looked up): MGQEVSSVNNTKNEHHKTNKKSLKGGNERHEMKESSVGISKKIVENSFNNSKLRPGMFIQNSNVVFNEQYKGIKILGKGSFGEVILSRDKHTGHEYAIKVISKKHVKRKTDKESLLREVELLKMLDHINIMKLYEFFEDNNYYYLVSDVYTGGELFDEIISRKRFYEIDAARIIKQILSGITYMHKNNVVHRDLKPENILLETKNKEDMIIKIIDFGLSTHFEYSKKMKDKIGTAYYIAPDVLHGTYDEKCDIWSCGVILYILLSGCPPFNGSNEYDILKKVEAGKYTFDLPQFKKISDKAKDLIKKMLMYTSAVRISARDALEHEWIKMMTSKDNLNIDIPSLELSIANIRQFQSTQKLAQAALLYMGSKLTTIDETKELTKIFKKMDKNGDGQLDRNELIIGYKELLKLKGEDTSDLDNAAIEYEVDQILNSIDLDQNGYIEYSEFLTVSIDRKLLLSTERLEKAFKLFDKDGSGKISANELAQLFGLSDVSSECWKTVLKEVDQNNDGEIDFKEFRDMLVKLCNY

outcome, inactive:
Cc1nc(C(=O)N2CCCC[C@H]2CNC(=O)c2ccc(-c3ccc(N4CCCC4=O)cc3C)cc2)c(-c2ccc(F)cc2)s1, CCCNc1nc(NCc2c(C)cccc2C)nc(NC(C)(C)C)n1, COc1cc2c(cc1N1C[C@@H](C)N[C@@H](C)C1)N(C(=O)c1ccc(-c3ccc(-c4ncc[nH]4)cc3C)cc1)CC2, CCc1cccc2sc(N3CCN(C(=O)c4ccc([N+](=O)[O-])o4)CC3)nc12, O=S(=O)(Nc1cccc(CCN2CCC(N3CCCCC3)CC2)c1)c1ccccc1C(F)(F)F, O=C(c1cccs1)N1CCN(c2ccc([N+](=O)[O-])c(NC3CC3)c2)CC1, Oc1cc(Nc2ccnc3cc(-c4ccc(CN5CCCCC5)o4)c(Cl)cc23)c(Cl)cc1F, O=[N+]([O-])c1ccc(NC(=NCCOc2ccccc2)Nc2ccccc2Br)c(O)c1, COc1ccccc1N1CCN(CCCCNC(=O)c2ccc(NC(=O)c3ccc(C(F)(F)F)cc3)cc2)CC1, COc1cc2ncnc(NCCc3ccccc3Cl)c2cc1OC, O=C(CCc1cnc[nH]1)Nc1cccc(-c2ccc(-c3nc4ccc(F)cc4[nH]3)cc2)c1, CNC(=O)NC1=NC(C)(C)N(OCCCOc2cc(Cl)c(Cl)cc2Cl)C(N)=N1, CC(Cc1ccc(OCCN2CCN(c3cccc(Cl)c3)CC2)cc1)NCC(O)c1cccc(C(F)(F)F)c1 (stereo not given), CCc1ccc(-c2nc3cc(NC(=O)c4cc([N+](=O)[O-])cc([N+](=O)[O-])c4)ccc3o2)cc1, O=C(/C=C/c1ccc([N+](=O)[O-])cc1)N1CCC(NS(=O)(=O)c2ccc(F)cc2)CC1, O=C(Nc1ccc(Cn2ncc(N3CCCNCC3)c(Cl)c2=O)cc1)Nc1cc(F)cc(C(F)(F)F)c1, O=C(Cc1cccs1)NC(CCCN1CCC(Oc2cccc(Cl)c2)CC1)c1ccc(Cl)c(Cl)c1 (stereo not given), NCC1CCCN1Cc1ccc(-c2ccc(-c3nc4ccc(C(F)(F)F)cc4[nH]3)s2)cc1 (stereo not given), Cc1ccccc1Nc1nc(Nc2ccccc2)c2ccccc2n1, O=C(C=NO)Nc1ccccc1[N+](=O)[O-], FC(F)(F)c1ccc2c(NCCc3ccccc3)ccnc2c1, COc1ccc(-c2ccc(NC(=O)c3ccc(F)cc3)cc2)cc1CNC(C)C, COc1ccccc1CCN(C)CCN1CCC(NC(=O)c2ccc(-c3ccc(C(F)(F)F)cc3)cc2)CC1, FC(F)(F)c1ccc2nc(-c3ccc(-c4cccc(CNCCc5ccncc5)c4)s3)[nH]c2c1, CC(C)(C)C/C=C\c1ccc(C(=O)NCC2CC2)cc1, CCOc1ccc(S(=O)(=O)N(C)c2ccc(OCC(=O)Nc3nccs3)cc2)cc1, CCOc1cc(C(=O)N[C@@H](Cc2ccccc2)[C@H](O)CNCc2cc(OC)cc(OC)c2)cc(N2CCCS2(=O)=O)c1, COc1ccc(CNc2nc(NCc3ccc(C(F)(F)F)cc3)c3cc(OC)c(OC)cc3n2)cc1OC, Cc1c(CNCCCNc2nc3cscc3[nH]2)sc(C(F)F)c1Br, Cc1ccc(Nc2nccc(NCC(O)c3cccc(C(F)(F)F)c3)n2)cc1 (stereo not given), Cc1ccccc1Nc1nc(NCCc2ccccc2)nc2ccccc12, CCOC(=O)c1c(C)n(-c2ccccc2)c2ccc(OC(=O)COc3ccc(Cl)cc3Cl)cc12, CCc1cc2c3c(N)nc(N)nc3ccc2n1C(C)CC (stereo not given), CCc1ccc(NC(=O)c2ccc(CN3CCCN(CCC(C)C)CC3)cc2)cc1, Oc1ccccc1CN1CCCC(COC(c2ccc(F)cc2)c2ccc(F)cc2)C1 (stereo not given), CC1CN(Cc2ccc(C#N)cc2)CCN1c1ccc(NC(=O)c2cccs2)cc1 (stereo not given), O=C(Nc1ccccc1)N(Cc1ccccc1-c1cccc(CNCc2ccc3c(c2)OCO3)c1)C1CCN(Cc2ccccc2)CC1, COc1cc(CC2c3cc(O)c(Cl)cc3CCN2C)c(OC)cc1C (stereo not given), COc1cc(NC(=O)/C=C/c2cc(F)cc(F)c2F)cc(OCCN2CCC(O)(c3ccccc3)CC2)c1, CC(Nc1nc(Nc2ccc(F)cc2)nc(SCC(N)=O)n1)c1ccccc1 (stereo not given)
